Reference: ChEMBL document CHEMBL4513216, “Probing the Open Global Health Chemical Diversity Library for Multistage-Active Starting Points for Next-Generation Antimalarials” (ACS Infect Dis, 2020)
Hit rate of the full screen: of about 69,000 compounds, about 8,600 (12%) showed an effect of 50% or more. The sample holds strong results, similar compounds and a random draw of the others, so the mix is not that of the screen.

The compounds below were run on Plasmodium berghei (assay: Screen against P. berghei liver stage (PbLuc), transformed with Luciferase, at 10uM). Conditions: tested at 10 uM.
Assay type: functional, HepG2
`O=C(Cc1c(F)cccc1Cl)Nc1cc(N2CCCC2)ncn1` was tested, and the INHIBITION was -27.8%.
In the case of `O=C(NCCc1ccncc1)[C@@H]1CC[C@@H]2[C@@H](CCN2Cc2ccco2)O1`, the INHIBITION is reported as 31.7%.
`COCCN1CC[C@H]2OCC[C@@H](C(=O)N3CCCO3)[C@H]2C1` gave an INHIBITION of 1.9%.
`COc1cc(Cl)cc(C(=O)N2CCC3(CC2)CNC(=O)C3)c1` was tested, and the INHIBITION was 13.7%.
Compound `Cc1cc(C)n(CC(C)CNC(=O)NCc2csc(C)n2)n1` (stereo unspecified) has an INHIBITION of 35.4%.
Work on `O=C(Nc1ncn(Cc2cccc(Br)c2)n1)C1CCC1` yielded an INHIBITION of 37.2%.
`Cc1cc(C)n(CC2CCCCN2C(=O)c2ccc3nncn3c2)n1` (stereo unspecified) gave an INHIBITION of 5.97%.
With `Cn1nnc2c1CCN(S(C)(=O)=O)C2COCC1CC1` (stereo unspecified) the INHIBITION was 57.1%.
Work on `CCn1cc(CN2CCCN(C(=O)c3ccc(C#N)cc3)CC2)cn1` yielded an INHIBITION of 25.6%.
`Cc1cccc2c1nc1n2[C@@H](CNC(=O)Cc2ccccc2)COC1` gave an INHIBITION of -33.8%.
With `Cn1ncc2c(N3CCCC(C)(O)C3)nc(C(C)(C)C)nc21` (stereo unspecified) the INHIBITION was 19.2%.
Work on `CCOCCCNC(=O)C1(C)CCC(=O)N1c1ccccc1OC` (stereo unspecified) yielded an INHIBITION of 32.1%.
`CC(=O)N(Cc1noc(C)n1)C1CCN(Cc2ccc(C#N)cc2)C1` (stereo unspecified) showed an INHIBITION of 27.4%.
With `c1ccc(CN2CCc3ncnc(C4CCOC4)c3CC2)nc1` (stereo unspecified) the INHIBITION was 33%.
For `Cn1ncc2c(N3CCCC4(CCNC4)C3)nc(C(C)(C)C)nc21` (stereo unspecified), the INHIBITION was 63.8%.
`Cc1cc(NCCc2nnc(N)s2)nc(-c2ccccc2)n1` gave an INHIBITION of -13.3%.
`Cc1nn(C)c2nc(N(Cc3ccccn3)CC3CCCO3)sc12` (stereo unspecified) gave an INHIBITION of 3.17%.
`CC(C)CCC(=O)NCc1ccc(N2CCCCC2)cc1` showed an INHIBITION of 15.5%.
`O=C(c1cc(C2CC2)nc2onc(-c3ccccc3)c12)N1CC[C@H](O)C1` gave an INHIBITION of 28.5%.
`Cc1cc(C)c(C(=O)NC(c2nnc3n2CCNCC3)C(C)C)c(C)c1` (stereo unspecified) showed an INHIBITION of 37.7%.
For `CC(C)N(C)Cc1cncc2c1CCN(C1CCOCC1)C2`, the INHIBITION was 25.6%.
`O=C(NCCc1cccs1)NCC(O)c1cccc(F)c1` (stereo unspecified) gave an INHIBITION of -54.4%.
Work on `CN1CC[C@]2(CN(S(C)(=O)=O)C[C@H]2c2ccccc2)C1=O` yielded an INHIBITION of 48.4%.
Work on `COC(=O)N1CCC(Nc2ccc(Cl)c(C#N)n2)CC1` yielded an INHIBITION of 8.12%.
`O=C(c1ccccc1)N1CCC[C@]2(C[C@@H](OCc3ccccn3)CO2)C1` gave an INHIBITION of 49.7%.
Compound `CC1=Nc2c(c(=O)[nH]n2C(C)C)C(c2ccc(F)c(F)c2)S1` (stereo unspecified) has an INHIBITION of -3.95%.
With `NC(=O)C1(CCCc2cccnc2)CCCN(c2ncccn2)C1` (stereo unspecified) the INHIBITION was 0.932%.
`CC(C)CNC(=O)C1=NOC2(CCN(Cc3ccc(C(C)C)cc3)C2)C1` (stereo unspecified) was tested, and the INHIBITION was 80.2%.
Work on `Cc1noc(-c2ccc(N3CCCC(C(=O)N4CCSCC4)C3)nc2)n1` (stereo unspecified) yielded an INHIBITION of 28.8%.
`Cc1nc(C)n(CC2CN(c3nnc(C)c(C)c3C#N)CCO2)n1` (stereo unspecified) was tested, and the INHIBITION was -27.3%.
In the case of `CN(C)C(=O)c1cnc2n1CCN(Cc1ccncc1)C2`, the INHIBITION is reported as 24.1%.
`CSc1ccc(C)c(C(=O)N2CCCC(n3cncn3)C2)c1` (stereo unspecified) showed an INHIBITION of -10.1%.
`CC(C)NC(=O)N1CCOC2(CCCN(c3ncccc3F)C2)C1` (stereo unspecified) was tested, and the INHIBITION was 2.58%.
For `COc1ccc(Cl)cc1CS(=O)(=O)Cc1nc(C)no1`, the INHIBITION was 60.4%.
Compound `Cn1ccnc1C(NCc1csc(Br)c1)c1ccccc1` (stereo unspecified) has an INHIBITION of 51.6%.
Compound `CCn1nc(C)c(CCNC(=O)C2CCCN(CC(N)=O)C2)c1C` (stereo unspecified) has an INHIBITION of 18.8%.
`C[C@H]1CN(c2ccccn2)C[C@@]12CCN(c1cccnc1)C2=O` gave an INHIBITION of 8.66%.
In the case of `OCC1(O)CCN(c2ccnc3c(C(F)(F)F)cccc23)CC1`, the INHIBITION is reported as 17.5%.
In the case of `CC(=O)N1CCN(C(=O)NCc2ccccc2Cn2cncn2)CC1`, the INHIBITION is reported as -56.4%.
`O=C1COc2cc(C(=O)NS(=O)(=O)c3ccc(F)c(F)c3)ccc2N1` showed an INHIBITION of 41.5%.
Compound `Cc1ccc(-c2[nH]c3ccccc3c2C(=O)O)c(C)c1` has an INHIBITION of 31.7%.
With `Cc1nn(C)c(C)c1CN(C)C(=O)c1cc(NC(=O)C2CC2)n(C)n1` the INHIBITION was 44.05%.
Work on `CC1CCCCN1Cc1nc(Cc2ccccc2)no1` (stereo unspecified) yielded an INHIBITION of 20.2%.
`CC(C)n1c(=O)c2sccc2n(CC(=O)Nc2cccc(Cl)c2)c1=O` was tested, and the INHIBITION was 19.3%.
With `O=C(Nc1cccc(C(F)(F)F)c1)N1CCN(CCn2ccnc2)CC1` the INHIBITION was 60.2%.
`CCC(CC)NCC(c1ccccn1)N1CCOCC1` (stereo unspecified) gave an INHIBITION of 65.6%.
Compound `CNC(=O)CN(C)C(=O)c1cc(Cl)c(Cl)n1C` has an INHIBITION of 37.1%.
For `CC(CN1CCCC1=O)NC(=O)Nc1cccnc1-n1cccn1` (stereo unspecified), the INHIBITION was 4.66%.
`O=C(CCn1cnnn1)N1CCCC(CO)(CCc2ccccc2)C1` (stereo unspecified) was tested, and the INHIBITION was 39.8%.
For `CCOc1nnc(CN2CCN(CCOC)C(CC)C2)s1` (stereo unspecified), the INHIBITION was 28.6%.
For `Cc1noc(C)c1C(=O)NCc1ccnc(OCC(F)(F)F)c1`, the INHIBITION was 63.6%.
For `CN(C)C(CNc1c(NCc2ccco2)c(=O)c1=O)c1ccccc1` (stereo unspecified), the INHIBITION was 4.48%.
Compound `Cc1cccc(CN2CC[C@H]3C[C@H](C)O[C@@H]3C2)n1` has an INHIBITION of 56.7%.
Work on `Cc1cc(C)n2ncc(CN3CCC(Cn4cc(CO)nn4)CC3)c2n1` yielded an INHIBITION of 20.1%.
Work on `Cc1cc(-n2nnc(C(=O)O)c2-c2ccncc2)ccc1F` yielded an INHIBITION of 49.9%.
`Cc1ccc(NCCCNC(=O)C2CCCN(Cc3ccco3)C2)nc1` (stereo unspecified) was tested, and the INHIBITION was 75.1%.
`CC(C)(C#N)C(=O)N1CCCC(c2cc(C(F)(F)F)[nH]n2)C1` (stereo unspecified) was tested, and the INHIBITION was 55.5%.
In the case of `Cc1ncc2c(n1)CN(CCCOc1ccc(C#N)cc1)CC2`, the INHIBITION is reported as 19.2%.
For `CCc1cc(NC(C)(C)C)nc(N2CCOCC2)n1`, the INHIBITION was -3.12%.
`Cc1nc(O)c2nnn(C[C@H]3CCCN3C(=O)c3ccc(F)cc3)c2n1` showed an INHIBITION of 8.72%.
Work on `Cn1cc(C2CCCN2C(=O)c2ccc(OCC3CC3)nc2)cn1` (stereo unspecified) yielded an INHIBITION of -27%.
For `CC(C#N)CSc1ccccc1NCC(=O)NCc1cccs1` (stereo unspecified), the INHIBITION was 58.3%.
Compound `CC(C)c1n[nH]c(C2CN(C(=O)COc3ccc(F)cc3)CCO2)n1` (stereo unspecified) has an INHIBITION of 8.41%.
Work on `CCS(=O)(=O)CCNC(=O)c1cc2n(n1)CCCO2` yielded an INHIBITION of -16.3%.
In the case of `OCCOCCNCC1(c2ccc(F)cc2)CCOC1` (stereo unspecified), the INHIBITION is reported as 31.6%.
`COC(=O)CCn1ccc(=O)c2ccc(OC)cc21` showed an INHIBITION of -7.53%.
`COc1cccc(CCC(=O)N2CCC[C@@H](N)[C@@H]2c2ccccc2F)c1` was tested, and the INHIBITION was 14.4%.
Compound `O=C(Cc1ccc(Cl)s1)Nc1ccc2c(c1)C(=O)NC2=O` has an INHIBITION of -97.9%.
With `COc1ccccc1CN1C[C@@H]2COC[C@]2(COc2cccnc2)C1` the INHIBITION was -8.94%.
`CCCN(CCc1ccccn1)C(=O)CCc1cnn(C)c1` was tested, and the INHIBITION was 65.2%.
`O=C(CCn1c(=O)oc2ccccc21)NCC(O)c1ccc(F)c(F)c1` (stereo unspecified) gave an INHIBITION of -12.5%.
Compound `COCCOCC(=O)Nc1ccc(C)cc1F` has an INHIBITION of -29.2%.
For `CCOC(=O)CNC(=O)c1cccnc1Sc1cc(OC)ccc1OC`, the INHIBITION was 3.58%.
Work on `Cc1c(Cl)cccc1N1CC(c2nnc(N)s2)CC1=O` (stereo unspecified) yielded an INHIBITION of 35.8%.
Compound `Cc1ccc(CN2CCN(C3CCSCC3)CC2CCO)o1` (stereo unspecified) has an INHIBITION of 48%.
With `Cc1nnc([C@]23COC[C@H]2CN(Cc2nccs2)C3)o1` the INHIBITION was 9.79%.
In the case of `COc1c(CNCc2cccc(C(=O)N(C)C)c2)c(C)nn1C`, the INHIBITION is reported as -29.8%.
Work on `Cc1cc(NC(=O)CCN2CCCCC2Cn2cncn2)no1` (stereo unspecified) yielded an INHIBITION of 16.9%.
`CC(Nc1cnn(C)c(=O)c1Cl)c1ccc(F)c(F)c1` (stereo unspecified) was tested, and the INHIBITION was 68.9%.
In the case of `COCCN1CCC(c2cncc(-c3cccc(Cl)c3)n2)CC1`, the INHIBITION is reported as -5.71%.
In the case of `CN(CCO)CC1COCCN1C(=O)C1(c2cccs2)CCCC1` (stereo unspecified), the INHIBITION is reported as 14.9%.
Compound `CN(C)C(=O)N1CC2(CCN(S(=O)(=O)C3CC3)CC2)c2ccccc21` has an INHIBITION of 38.2%.
`O=C1CC[C@H]2[C@H](CCN2S(=O)(=O)C2CC2)N1CCN1CCCC1` showed an INHIBITION of 85.6%.
`CCc1cc(OC)c(OC)cc1C(=O)Nc1cccnc1` gave an INHIBITION of 22.6%.
`O=C(c1n[nH]c2c1CN(C1CCOC1)CC2)N1CCCC1` (stereo unspecified) was tested, and the INHIBITION was 12.4%.
With `Cc1ncsc1CN1C[C@@H]2COC[C@]2(CNC(=O)c2ccccc2)C1` the INHIBITION was -49.6%.
With `Cc1ccc(C(=O)N2CCCC(c3cc(C(F)(F)F)[nH]n3)C2)o1` (stereo unspecified) the INHIBITION was 54.4%.
`CC(C)c1nn(C)c(Cl)c1CNCC(=O)N1CCN(C)CC1` was tested, and the INHIBITION was 26.4%.
`O=C1NCC2(CCCN(C(=O)c3c[nH]nc3-c3cccs3)C2)O1` (stereo unspecified) gave an INHIBITION of 6.29%.
`CC(C(=O)N1CCCN(Cc2cscn2)CC1)N1CCOCC1` (stereo unspecified) showed an INHIBITION of -4.3%.
For `OCCNc1cc(-c2ccccc2)ncn1`, the INHIBITION was 47.1%.
`CNC(=O)C1(c2cnccn2)CCCN1C(=O)c1ccc(F)cc1` (stereo unspecified) gave an INHIBITION of 3.91%.
Work on `Cc1ccc(CN2C(=O)CCC2C(=O)Nc2cnn(C)c2)o1` (stereo unspecified) yielded an INHIBITION of 36.7%.
Compound `O=S1(=O)NC2(CCCN(Cc3ccc(F)cc3)C2)COc2ccccc21` (stereo unspecified) has an INHIBITION of 0.207%.
With `Cc1cc(CN2CCN(C(=O)NCc3cccs3)CC2)on1` the INHIBITION was 14.1%.
In the case of `CN(C)c1ncnc2c1CCN(CC1CCOCC1)CC2`, the INHIBITION is reported as 64.9%.
`Cc1[nH]ncc1C(=O)N(CC(C)C)CC(O)c1ccc(F)cc1` (stereo unspecified) gave an INHIBITION of -12.1%.
With `c1ccc(C2CCN(c3cncc(-n4cccn4)n3)CC2)cc1` the INHIBITION was 85.1%.
With `CN(C)C1(CNc2nccc(C3CCCC3)n2)CCOCC1` the INHIBITION was -15.3%.
With `CS(=O)(=O)N1CCCC1CS(=O)(=O)c1ccccc1` (stereo unspecified) the INHIBITION was 66.9%.
In the case of `CCOc1ccccc1CNC(=O)N1CCC(Cc2cnn(C)c2)C1` (stereo unspecified), the INHIBITION is reported as -12.45%.
